Twelve compounds from PubChem BioAssay (NCI) can be followed below.

Values joined by “and” are separate entries in the source; they are usually repeats but may differ in a detail not shown here. Equal entries are not always repeated. The panel holds about 83,000 compounds, 20% with a hit somewhere; the sample as a whole holds those more often.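 96-well plates, one dose, 48 hours. Percent growth reported; active if below 10.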 Active and inactive are the calls of the source.

Among the test systems are SR leukemia; RPMI-8226 leukemia; OVCAR-8 ovarian; OVCAR-5 ovarian; SK-OV-3 ovarian; IGROV1 ovarian; OVCAR-3 ovarian; HS 578T breast; NCI/ADR-RES ovarian; OVCAR-4 ovarian.
Test in all cases: NCI-60 one-dose screen, 48 h (100 = growth as untreated, 0 = no growth, -100 = all killed)
Holding throughout (details): 10 µM unless noted

On to `OCCS`, for which the growth in the experiment with SR leukemia is 90.5% (inactive); in the experiment on RPMI-8226 leukemia, 104% (inactive); with OVCAR-8 ovarian, 103% (inactive); with OVCAR-5 ovarian it was 104% (inactive); with SK-OV-3 ovarian it was 101% (inactive); in the experiment on IGROV1 ovarian it was 110% (inactive). Also, the growth in the experiment with OVCAR-3 ovarian was 105% (inactive); in the experiment on HS 578T breast, 106% (inactive); with NCI/ADR-RES ovarian, 102% (inactive).

For the compound `COc1ccc(CCN=Cc2ccc(Cl)cc2)cc1OC`, the growth in the experiment on SR leukemia was 98.5% (inactive); in the experiment with RPMI-8226 leukemia, 108% (inactive); in the experiment with OVCAR-8 ovarian, 104% (inactive); in the experiment with OVCAR-4 ovarian, 110% (inactive); in the experiment with SK-OV-3 ovarian it was 112% (inactive); with IGROV1 ovarian, 105% (inactive). Moreover, the growth in the experiment with OVCAR-3 ovarian is 115% (inactive); in the experiment on HS 578T breast, 106% (inactive); in the experiment on NCI/ADR-RES ovarian, 106% (inactive).

For the compound `CC(=O)/C(N=Nc1ccc(S(=O)(=O)c2ccc(N=N/C(C(C)=O)=C(/C)O)cc2)cc1)=C(\C)O`, the growth in the experiment on SR leukemia is 101% (inactive); in the experiment with RPMI-8226 leukemia, 86.7% (inactive); in the experiment on OVCAR-8 ovarian it was 102% (inactive); in the experiment with OVCAR-4 ovarian, 107% (inactive); in the experiment on SK-OV-3 ovarian, 112% (inactive); in the experiment on IGROV1 ovarian it was 92.9% (inactive). For the same compound, the growth in the experiment with OVCAR-3 ovarian is 105% (inactive); in the experiment with HS 578T breast it was 109% (inactive); in the experiment on NCI/ADR-RES ovarian, 102% (inactive).

Take `CC1(CO)CCCC1NCCNC1CCCC1(C)CO` (stereo not drawn): the growth in the experiment on SR leukemia was 95.9% (inactive); in the experiment on RPMI-8226 leukemia, 102% (inactive) and 97% (inactive); in the experiment on OVCAR-8 ovarian it was 97.8% (inactive) and 102% (inactive); in the experiment with OVCAR-5 ovarian, 110% (inactive) and 98.9% (inactive); in the experiment with SK-OV-3 ovarian, 111% (inactive) and 101% (inactive); in the experiment on IGROV1 ovarian it was 115% (inactive) and 107% (inactive). Further, the growth in the experiment with OVCAR-3 ovarian was 128% (inactive) and 112% (inactive); with HS 578T breast, 112% (inactive) and 106% (inactive); with NCI/ADR-RES ovarian it was 105% (inactive) and 107% (inactive).

`CCCC(=O)Oc1ccc(CC)cc1`: the growth is 90.5% (inactive) with SR leukemia; 108% (inactive) in the experiment on RPMI-8226 leukemia; 98.1% (inactive) with OVCAR-8 ovarian; 102% (inactive) with OVCAR-5 ovarian; 103% (inactive) in the experiment on SK-OV-3 ovarian; 104% (inactive) with IGROV1 ovarian. Further, the growth in the experiment on OVCAR-3 ovarian was 115% (inactive); in the experiment with HS 578T breast, 113% (inactive); in the experiment with NCI/ADR-RES ovarian, 105% (inactive).

Take `CC1=CC(=O)c2cccc(NC3=NCCO3)c21`: the growth with SR leukemia was 91.6% (inactive); in the experiment on RPMI-8226 leukemia, 91.6% (inactive); in the experiment on OVCAR-8 ovarian, 102% (inactive); in the experiment with OVCAR-4 ovarian, 95.1% (inactive); in the experiment with SK-OV-3 ovarian, 103% (inactive); in the experiment on IGROV1 ovarian it was 104% (inactive). In addition, the growth with OVCAR-3 ovarian was 106% (inactive); in the experiment on HS 578T breast, 103% (inactive); in the experiment on NCI/ADR-RES ovarian it was 97.5% (inactive).

Regarding `NCCSSC/C=C\CSSCCN`, the growth in the experiment on SR leukemia was 107% (inactive); in the experiment with RPMI-8226 leukemia, 94.9% (inactive); in the experiment on OVCAR-8 ovarian, 97% (inactive); in the experiment on OVCAR-5 ovarian, 121% (inactive); with SK-OV-3 ovarian, 99.8% (inactive); with IGROV1 ovarian, 115% (inactive). In addition, the growth with OVCAR-3 ovarian is 109% (inactive); in the experiment with HS 578T breast, 93% (inactive); in the experiment with NCI/ADR-RES ovarian, 107% (inactive).

On to `Cc1ccc2cccc([N+](=O)[O-])c2n1`, for which the growth in the experiment with SR leukemia was 97.7% (inactive) and 94% (inactive); with RPMI-8226 leukemia it was 111% (inactive) and 92.8% (inactive); with OVCAR-8 ovarian, 101% (inactive) and 108% (inactive); in the experiment with OVCAR-5 ovarian, 104% (inactive) and 101% (inactive); in the experiment with SK-OV-3 ovarian it was 102% (inactive) and 100% (inactive); in the experiment with IGROV1 ovarian it was 109% (inactive) and 114% (inactive). Besides, the growth in the experiment with OVCAR-3 ovarian was 111% (inactive) and 110% (inactive); in the experiment with HS 578T breast it was 111% (inactive) and 109% (inactive); in the experiment on NCI/ADR-RES ovarian, 113% (inactive) and 102% (inactive).

Consider `OCCSc1ccc(Cl)cc1`, for which the growth in the experiment on SR leukemia was 117% (inactive) and 99.7% (inactive); in the experiment with RPMI-8226 leukemia it was 122% (inactive) and 84.6% (inactive); in the experiment with OVCAR-8 ovarian it was 111% (inactive) and 103% (inactive); in the experiment with OVCAR-5 ovarian it was 105% (inactive) and 91.1% (inactive); in the experiment with SK-OV-3 ovarian, 112% (inactive) and 86.9% (inactive); with IGROV1 ovarian it was 109% (inactive) and 93.6% (inactive). The growth is 124% (inactive) and 110% (inactive) in the experiment on OVCAR-3 ovarian; 101% (inactive) in the experiment with HS 578T breast; 108% (inactive) and 102% (inactive) in the experiment on NCI/ADR-RES ovarian.

Take `CCOC(=O)CN1CCC(C(=O)OCC)CC1`: the growth was 124% (inactive) in the experiment with SR leukemia; 95.8% (inactive) in the experiment with RPMI-8226 leukemia; 106% (inactive) in the experiment on OVCAR-8 ovarian; 108% (inactive) with OVCAR-4 ovarian; 99.1% (inactive) in the experiment on SK-OV-3 ovarian; 122% (inactive) in the experiment with IGROV1 ovarian. For the same compound, the growth was 117% (inactive) in the experiment with OVCAR-3 ovarian, 106% (inactive) in the experiment with HS 578T breast and 110% (inactive) in the experiment with NCI/ADR-RES ovarian.

With `CC1CCC(=O)N1c1ccc(N)cc1` (stereo not drawn), the growth in the experiment with SR leukemia was 93.8% (inactive); in the experiment on RPMI-8226 leukemia, 103% (inactive); in the experiment on OVCAR-8 ovarian, 100% (inactive); in the experiment on OVCAR-4 ovarian, 107% (inactive); in the experiment with SK-OV-3 ovarian, 99.3% (inactive); with IGROV1 ovarian, 101% (inactive). The growth in the experiment on OVCAR-3 ovarian was 108% (inactive); in the experiment with HS 578T breast it was 108% (inactive); with NCI/ADR-RES ovarian, 106% (inactive).

Turning to `O=C(O)c1cc(=O)[nH]c(=O)[nH]1`, the growth in the experiment with SR leukemia was 104% (inactive); in the experiment with RPMI-8226 leukemia, 98.2% (inactive) and 71.6% (inactive); in the experiment on OVCAR-8 ovarian, 102% (inactive) and 76.4% (inactive); in the experiment with OVCAR-5 ovarian, 101% (inactive) and -23.6% (active); in the experiment with SK-OV-3 ovarian it was 104% (inactive) and 112% (inactive); in the experiment on IGROV1 ovarian it was 103% (inactive). Also, the growth is 114% (inactive) and 112% (inactive) in the experiment on OVCAR-3 ovarian; 107% (inactive) and 94.8% (inactive) in the experiment on HS 578T breast; 107% (inactive) and -33.1% (active) with NCI/ADR-RES ovarian.
